PAFAH2 inh: inhibitors of human PAFAH2; Q99487; recombinant PAFAH2, FP-rhodamine activity probe, fluorescence polarization; inhibition, % at 3.39 µM; hit rate 0.99% among 340,000; AID 492956;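 active means inhibition above the mean over all tested compounds plus 3 SD, cut at about 30% in these data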;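 further: inhibitors block probe labeling of enzyme so polarization drops; 0% = enzyme with DMSO and 100% = wells lacking PAFAH2 protein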
eLon inh: inhibitors of E. coli Lon protease | P0A9M0 | purified E. coli Lon protease, fluorescence polarization | inhibition, % at 7.94 µM | hit rate 0.42% among 360,000 | AID 602123; in the data active means inhibition above about 13%, passing the limit was not always enough;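 further: 0% = enzyme with probe and DMSO and 100% = no enzyme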
PAFAH1B3 inh: blocks human PAF acetylhydrolase 1B catalytic subunit 3; AID 492972; recombinant PAFAH1B3, FP-rhodamine probe, fluorescence polarization; inhibition, % at 3.39 µM; hit rate 0.28% among 340,000; Q15102;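 active means inhibition above the screen-wide average of all tested compounds plus 3 SD, cut at about 25% in these data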;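 further: 0% = enzyme with DMSO only and 100% = wells lacking PAFAH1B3 protein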
Target sequence (Q15102 whole entry, looked up): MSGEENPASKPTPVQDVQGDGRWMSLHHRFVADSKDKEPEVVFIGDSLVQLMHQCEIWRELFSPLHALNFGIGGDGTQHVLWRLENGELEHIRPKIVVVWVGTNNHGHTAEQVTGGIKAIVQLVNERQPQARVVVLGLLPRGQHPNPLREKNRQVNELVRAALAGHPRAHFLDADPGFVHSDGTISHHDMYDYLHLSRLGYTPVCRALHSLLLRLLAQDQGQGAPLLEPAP
PAFAH1B2 FP inh: PAFAH1B2 (human) inhibition; P68402; recombinant PAFAH1B2, FP-rhodamine activity probe, fluorescence polarization; inhibition, % at 3.39 µM; hit rate 1.2% among 340,000;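 active means inhibition above the mean of all tested compounds plus 3 SD, cut at about 24% in these data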;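 further: 0% = enzyme with DMSO and 100% = wells lacking PAFAH1B2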
Target sequence (P68402 whole entry, looked up): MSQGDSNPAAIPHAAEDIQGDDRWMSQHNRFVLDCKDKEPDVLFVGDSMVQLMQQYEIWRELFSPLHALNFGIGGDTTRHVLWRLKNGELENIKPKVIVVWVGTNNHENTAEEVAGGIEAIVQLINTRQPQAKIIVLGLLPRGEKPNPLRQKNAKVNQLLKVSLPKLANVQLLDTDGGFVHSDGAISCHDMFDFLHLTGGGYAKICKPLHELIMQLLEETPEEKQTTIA
pPAFAH inh: inhibitors of human plasma PAF acetylhydrolase (pPAFAH). recombinant pPAFAH, FP-rhodamine probe fluorescence polarization. inhibition, % at 3.39 µM. hit rate 1.5% among 330,000;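 active means inhibition above the mean inhibition across the screen plus 3 SD, cut at about 25% in these data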;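 further: inhibitors block binding of the rhodamine activity-based probe so polarization drops; 0% = enzyme with DMSO and 100% = wells lacking pPAFAH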
Rin1 Abl inh: blocks binding of human Rin1 to Abl. P00519+Q13671. TR-FRET Rin1/Abl binding, biochemical. inhibition, % at 7.35 µM. hit rate 0.4% among 360,000; in the data active means inhibition above about 5%, passing the limit was not always enough
Active calls of the source: *; / = no result given. This is a sample that favours compounds with a hit; in the whole collection about 3.1% have one here.

SMILES | PAFAH2 inh | eLon inh | PAFAH1B3 inh | PAFAH1B2 FP inh | pPAFAH inh | Rin1 Abl inh
O=c1oc(-c2ccccc2[N+](=O)[O-])nc2ccccc12 | 45* | 4 | 3 | -2 | 0 | -4
CCOC(=O)N1CCN(C(=O)c2cccc(S(=O)(=O)Nc3ccc(Br)cc3)c2)CC1 | 1 | -10 | 1 | -2 | 32* | -1
O=C(Cc1ccccc1)NC(C(=O)O)C(O)c1ccc([N+](=O)[O-])cc1 (stereo unspecified) | -4 | 4 | 4 | 15 | 5 | -2
COc1ccc(NC(=O)COC(=O)c2ccc(-n3nc(C)cc3C)cc2)cc1OC | 7 | 6 | 13 | 2 | 27* | 2
CCn1c(CNC(=O)c2ccccc2F)nnc1SCC(=O)NC1CCCCC1 | -6 | -2 | 7 | 0 | -5 | 2
C[C@@H]1CN([C@H](C)CO)C(=O)CCCn2nncc2CO[C@H]1CN(C)Cc1cccc(C(=O)O)c1 | / | -6 | / | / | / | -1
CCCCn1c(NC(=O)CC)c(C#N)c2nc3ccccc3nc21 | -10 | -7 | -6 | 8 | 1 | 0
NS(=O)(=O)c1ccc(NC(=O)COC(=O)C23CC4CC(CC(C4)C2)C3)cc1 | 1 | -1 | 0 | 18 | -1 | 2
O=C(/C=C/c1ccccc1)NCCSc1ccc(Cl)cc1 | 2 | 1 | 4 | 29* | 2 | 0
O=C(CCNS(=O)(=O)c1ccccc1)NNC(=O)COc1ccc(Cl)cc1 | -8 | 15 | 8 | 0 | 5 | 2
Cc1cccc(N2CCN(C(=O)c3ccccc3NC(=O)C3CC=CCC3C(=O)O)CC2)c1 (stereo unspecified) | 7 | -7 | 0 | -4 | -4 | 1
CC1(C)C(=O)N(c2ccccc2)C1c1ccccc1O (stereo unspecified) | -8 | -4 | 1 | 52* | -1 | -1
Cc1ccc(NC(=O)CN2C(=O)NC3(CCCCC3C)C2=O)cc1S(=O)(=O)N1CCOCC1 (stereo unspecified) | / | 6 | / | / | / | 1
Cc1cc(-c2cc(C(=O)Nc3ccccc3)on2)nc(NC2CCCC2)n1 | / | / | / | / | 3 | /
Cc1cc(C(C)(C)C)cc(S(=O)(=O)Nc2ccc(O)c(C(=O)O)c2)c1C | -4 | -1 | -3 | 47* | 4 | -1
O=C1Nc2c(Cl)cccc2C1=O | / | -8 | / | / | / | 0
COc1ccc(NS(=O)(=O)c2cccc(-c3nnc(-c4ccccc4)o3)c2)cc1 | 11 | -3 | 8 | -1 | 30* | 2
O=C1NC[C@@H](Cc2ccc(O)cc2)N(CCc2cc(C(F)(F)F)cc(C(F)(F)F)c2)C1=O | / | -4 | / | / | / | /
COC(=O)Cn1cnc(C(=O)Nc2ccc(C)c(C)c2)n1 | 0 | -5 | 5 | 7 | 6 | 2
Cc1nc(N)sc1-c1csc(N(C)c2ccc(O)cc2)n1 | 5 | -12 | 6 | 3 | 27* | 0
CSc1nc(NCCOCCO)c2sc3nc(-c4ccco4)c4c(c3c2n1)CCC4 | 8 | -3 | 12 | 2 | 29* | -4
CC(C)(C)c1ccc(C(CC(=O)O)NC(=O)CSc2ccccc2)cc1 (stereo unspecified) | / | 6 | / | / | 5 | 0
COc1ccc(S(=O)(=O)Nc2ccc3c(c2)C(=O)N([C@H](C)CO)C[C@H](C)[C@@H](CN(C)Cc2ccncc2)OCCCC[C@@H](C)O3)cc1 | / | 0 | / | / | / | -1
O=C(CCNS(=O)(=O)c1ccccc1)OCC(=O)c1ccc(Cl)cc1 | 2 | -4 | 1 | 16 | 26* | 6
O=C1C(CCCNC(=S)NCc2ccccc2)NC(=S)N1Cc1ccccc1 (stereo unspecified) | 2 | -9 | 8 | 25* | 1 | -3
SMILES | PAFAH2 inh | eLon inh | PAFAH1B3 inh | PAFAH1B2 FP inh | pPAFAH inh | Rin1 Abl inh
Cc1oc2cc(Br)c(O)c(Br)c2c1-c1ccccc1 | 72* | 2 | -4 | 16 | 17 | 0
COC(=O)c1cc(S(=O)(=O)N2CCCCCC2)cn1C | 0 | -2 | 6 | 0 | 4 | 0
C/C(=N/NC(=O)CN1CCN(S(=O)(=O)c2ccc(Br)cc2)CC1)c1ccco1 | 4 | 5 | 4 | 27* | 3 | -4
COc1ccc(NS(=O)(=O)c2ccc(O)c(C(=O)OCC(=O)NC(C)C3CC4CCC3C4)c2)cc1 (stereo unspecified) | 20 | 0 | 3 | 17 | 31* | 2
COc1ccc(CNC(=O)CSc2nc3ccc(C)cc3[nH]2)cc1 | -8 | -5 | -3 | 29* | 10 | -2
O=C(NCC1CC1)c1csc([C@@H]2O[C@H](CO)[C@H](O)[C@H](O)[C@H]2O)n1 | / | 8 | / | / | / | 3
Oc1ccc(/C=N/Nc2nc(-c3cccnc3)nc3ccccc23)c(O)c1 | -3 | -22 | 25 | 3 | 25* | -1

From PubChem
